# PubChem BioAssay (NCATS)
# Inconclusive results are not listed. A call without a number means that no potency is given here. Activity calls are given as the source filed them. Calls follow the shape of the dose curve; as a rule, active = well fitted inhibition curve with a large enough effect; inconclusive = small, poorly fitted or top-dose-only effect; inactive = flat fitted curve, though single readings scatter. Peptide text beside a SMILES is read from it.
# System: CP315
# Assay: qHTS profiling for inhibitors of Plasmodium falciparum proliferation (AID 504749); also: nearly all actives have a fitted effect of over 60% in size
# Conditions: P. falciparum in erythrocytes, SYBR Green DNA, 72 h; series mostly up to 12.8 µM
# Method in brief: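 In a 72 h erythrocytic culture (37 C, humidified, 5% CO2) at 2.5% hematocrit and 0.3% starting parasitemia, compounds were tested; SYBR Green I in detergent lysis buffer stained parasite DNA overnight.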
# Potency is read from the fitted curve at half-maximal effect.
row,Structure (SMILES),Potency
1,CCC(C)C(=O)OC1CCC=C2C=CC(C)C(CCC3CC(O)CC(=O)O3)[C@@H]21 (stereo partly specified),inactive
2,C[C@]1(c2ccccc2)OC(C(=O)O)=CC1=O,inactive
3,OCC1OC([S-])[C@H](O)C(O)C1O.[Au+] (stereo partly specified),inactive
4,COC(=O)N/N=C/C1=C[N+](=O)c2ccccc2[N+]1=O,inactive
5,CN1CC(=O)N=C1N,inactive
6,CNC1CC(N)[C@H](O)[C@@H](O[C@@H]2OC(CO)C3OC4(OC(C(N)CO)C(O)C(O)C4O)O[C@@H]3[C@H]2O)C1O (stereo partly specified),inactive
7,COC1C=CO[C@@]2(C)Oc3c(C)c(O)c4c(O)c(c(C=NN5CCN(C)CC5)c(O)c4c3C2=O)NC(=O)/C(C)=C\C=CC(C)C(O)[C@@H](C)C(O)C(C)[C@H](OC(C)=O)C1C (stereo partly specified),4.78 µM (active)
8,CC(=O)N[C@@H]1C(O)OC(CO)C(O)C1O (stereo partly specified),inactive
9,CCC(CCC(C)C1CCC2C3CC=C4CC(O)CC[C@@]4(C)C3CC[C@@]12C)C(C)C (stereo partly specified),inactive
10,O=C1OC(CO)C(O)C(O)C1O (stereo unspecified),inactive
11,COc1ccc(CC(N)C(=O)NC2C(CO)OC(n3cnc4c(N(C)C)ncnc43)C2O)cc1 (stereo unspecified),0.849 µM (active)
12,CCCC(=O)O[C@]1(C(=O)CO)CCC2[C@@H]3CCC4=CC(=O)CC[C@]4(C)C3C(O)C[C@]21C (stereo partly specified),inactive
13,COC(=O)C(Cc1ccccc1)NC(=O)C(N)CC(=O)O (stereo not drawn) (H-Asp-Phe-OMe; configuration not given here),inactive
14,CC[C@@]12CCCN3CCc4c(n(c5ccccc45)[C@](O)(C(=O)OC)C1)C32 (stereo partly specified),inactive
15,CC1(C)SC2C(N3C(=O)C(c4ccccc4)NC3(C)C)C(=O)N2C1C(=O)O (stereo unspecified),inactive
16,CC1CCC(C(C)C)C(=O)C1 (stereo unspecified),inactive

row,Structure (SMILES),Potency
1,CC(=O)N[C@H](CC(C)C)C(=O)O,inactive
2,CC(C)C1CCC(C(=O)NC(Cc2ccccc2)C(=O)O)CC1 (stereo unspecified),inactive
3,COc1ccc2cc(C(C)CO)ccc2c1 (stereo unspecified),inactive
4,CNC1C(OC2C(O[C@@H]3C(O)C(O)[C@@H](N=C(N)N)C(O)C3N=C(N)N)OC(C)[C@@]2(O)CO)OC(CO)C(O)C1O (stereo partly specified),inactive
5,CC1C2CCC3C4CC=C5CC(N(C)C)CC[C@@]5(C)C4CC[C@@]32CN1C (stereo partly specified),inactive
6,C[C@]12C=CC(=O)C=C1CCC1C2C(O)C[C@]2(C)C1CC[C@]2(O)C(=O)CO (stereo partly specified),inactive
7,COc1ccc2c(c1)N(C[C@@H](C)CN(C)C)c1ccccc1S2,inactive
8,CCOC(=O)C1=CC(OC(CC)CC)C(NC(C)=O)C(N)C1 (stereo unspecified),inactive
9,CN(C)CCc1c[nH]c2ccc(CC3COC(=O)N3)cc12 (stereo unspecified),inactive
10,NCC1CCC(N)C(O[C@@H]2C(O)[C@H](O[C@H]3OC(CO)C(O)C(N)C3O)[C@@H](N)C[C@H]2N)O1 (stereo partly specified),inactive
11,OCC1O[C@H](OC2C(CO)O[C@@](O)(CO)C2O)C(O)C(O)C1O (stereo partly specified),inactive
12,CC1(C)OC2CO[C@]3(COS(N)(=O)=O)OC(C)(C)OC3C2O1 (stereo partly specified),inactive
13,CC(=O)OC1CCC2C3CCc4cc(O)ccc4C3CCC12C (stereo unspecified),inactive
14,CN(C)CCCOC1C(C(O)CO)OC2OC(C)(C)O[C@@H]21 (stereo partly specified),inactive
15,COc1cc(C2c3cc4c(cc3C(O[C@@H]3OC5COC(c6cccs6)OC5C(O)C3O)C3COC(=O)C23)OCO4)cc(OC)c1O (stereo partly specified),3.79 µM (active)
